TDP1 inh = TDP1 (human) enzyme inhibition | Potency, µM (titrated, usually from 130 µM), most hits filed as inhibitors | 350,000 compounds, 0.28% hits | recombinant TDP1, AlphaScreen DNA substrate cleavage; note: nearly all actives have a fitted effect of over 40% in size
Target sequence (Q9NUW8 whole entry, looked up): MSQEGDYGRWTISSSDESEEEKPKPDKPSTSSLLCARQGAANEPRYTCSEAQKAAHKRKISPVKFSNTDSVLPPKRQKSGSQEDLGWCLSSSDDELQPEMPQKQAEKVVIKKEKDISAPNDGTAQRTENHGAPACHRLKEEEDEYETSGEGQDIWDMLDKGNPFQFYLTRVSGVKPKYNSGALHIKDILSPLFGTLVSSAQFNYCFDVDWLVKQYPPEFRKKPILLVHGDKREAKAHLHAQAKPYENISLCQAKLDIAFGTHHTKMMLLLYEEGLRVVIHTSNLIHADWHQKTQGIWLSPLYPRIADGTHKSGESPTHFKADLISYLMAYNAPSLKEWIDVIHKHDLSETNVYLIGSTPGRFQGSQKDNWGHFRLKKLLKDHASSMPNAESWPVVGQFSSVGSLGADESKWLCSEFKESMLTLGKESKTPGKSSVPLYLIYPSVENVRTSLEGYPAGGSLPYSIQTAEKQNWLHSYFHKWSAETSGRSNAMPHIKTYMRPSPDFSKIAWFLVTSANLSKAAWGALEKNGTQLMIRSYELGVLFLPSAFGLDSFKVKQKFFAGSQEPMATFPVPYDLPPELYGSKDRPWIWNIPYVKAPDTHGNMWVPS
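Here, a 5' biotin and 3' phosphotyrosine-FITC DNA oligonucleotide reports Tdp1 activity: intact substrate bridges AlphaScreen beads, while cleavage leaves a 3' phosphate and drops signal. All incubations at room temperature.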
HepG2 tox = counter-screen for TGF-b inhibitors: cytotoxicity in HepG2 cells. HepG2 CAGA-GFP viability, ATP luminescence, 18 h. Potency, µM (doses to about 46.1 µM), usual class: cytotoxic. 410,000 compounds, 0.76% hits
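CellTiter-Glo luminescence gave cytotoxicity after 18 hours at 37 degrees C. The cells were HepG2 CAGA-GFP in 1% FBS DMEM, stimulated with 500 pg/mL TGF-beta after compound addition. %Activity was normalised to no-cell wells (complete cell-killing) and DMSO (no toxicity), and curves were fitted and classified.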
TDP1 cell CPT = growth inhibition of DT40 Tdp1-/-;hTDP1 cells with camptothecin (screen for TDP1 inhibitors); chicken DT40 Tdp1-/-;hTDP1 cells + 20 nM CPT, ATP luminescence, 48 h; 420,000 compounds, 12% hits; Potency, µM (titrated, usually from 46.2 µM), most hits filed as inhibitors; note: nearly all actives have a fitted effect of over 55% in size
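Chicken DT40 Tdp1-/- cells stably complemented with human TDP1 were seeded at 400 cells/well in medium containing 20 nM camptothecin, exposed to pin-transferred compounds, and grown at 37 °C for at least 48 hr. Viability was read as ATP luminescence.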
IL-1B inflam inh = blocks inflammasome-driven IL-1 beta release; THP-1 LPS/ATP IL-1B secretion, AlphaLISA, 16 h; stronger effect = lower value; activity change, % at 57.5 µM; 360,000 compounds, 4.7% hits; in the data active = activity change below about -50%; inconclusive = mostly about -30% to -49%
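Secreted IL-1B measured by AlphaLISA bead assay after 16 h compound exposure of THP-1 cells; compounds (final up to 57.5 uM) added 1 h before LPS (250 ng/mL) and ATP (1.25 mM) stimulation; lower signal means less secretion.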
TGFb SMAD3 inh = blocks TGF-b signaling; AID 588855; Potency, µM (titrated, usually from 46.1 µM), most hits filed as inhibitors; 410,000 compounds, 1.2% hits; HepG2 CAGA-GFP TGF-b/SMAD3 reporter, GFP fluorescence, 18 h; TGF-beta stimulated, 500 pg/mL final; note: nearly all actives have a fitted effect of over 65% in size
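HEPG2 CAGA-GFP reporter cells (1000/well, DMEM with 1% FBS) received compounds, then recombinant TGF-beta at 500 pg/mL final for 18 hours at 37 degrees C. Per-cell GFP summed per well was normalised to unstimulated and stimulated DMSO controls before curve fitting.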
DT40 TDP1 no CPT = qHTS for Inhibitors of human tyrosyl-DNA phosphodiesterase 1 (TDP1): qHTS in cells in absence of CPT. DT40 Tdp1-/- hTDP1 cells, no CPT, ATP luminescence, 48 h. Potency, µM (titrated, usually from 46.2 µM), actives largely listed as inhibitors. 420,000 compounds, 15% hits; note: nearly all actives have a fitted effect of over 55% in size
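Luminescent ATP content (CellTiter-Glo) served as the growth readout. Knockout chicken DT40 cells expressing human TDP1 were exposed to compounds without camptothecin for a minimum 48 hr at 37 °C.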
A number is an active result; i = inactive; ? = inconclusive; nt = not tested or not shown; ! = not confirmed by another sample; [ ] = dose if it differs, or a comment. In the library only some 19% were active in any assay of this set; here they are far more common. Unless noted, calls come from the whole dose curve; as a rule, active = well fitted curve in the direction sought with a large enough effect; inconclusive = small, poorly fitted or top-dose-only effect, or another doubt; inactive = no such curve, though single readings can be large; an effect the other way counts as inactive or inconclusive.

SMILES	TDP1 inh	HepG2 tox	TDP1 cell CPT	IL-1B inflam inh	TGFb SMAD3 inh	DT40 TDP1 no CPT
C[C@@H]1COC(=O)[C@@H](CC(=O)OC(C)(C)C)C/C=C\C[C@@H](CC(=O)N[C@H](CO)Cc2ccccc2)C(=O)N1	i	i	i	i	i	i
COc1cccc(NC(=O)CCc2nnc3ccc(N4CCN(c5cccc(OC)c5)CC4)nn23)c1	i	i	?	i	i	?
CCOC(=O)N1CCc2c(sc3c2c(=O)n(-c2ccc(CC)cc2)c(=O)n3Cc2cccc(OC)c2)C1	i	i	13µM	nt	i	?
COCCCNC(=O)CCc1c(C)nc2c(c(C)nn2-c2ccc(C)cc2)c1C	nt	i	?	i	i	i
CCCCOc1ccc(C(=O)NNC(=S)NC(=O)CC)cc1	i	i	4.6µM	-96	i	2.6µM
Cc1cc2c(NC(=O)Nc3ccc(C(F)(F)F)cc3)cccc2nn1	i	i	?	-55	i	?
CCOC(=O)N(C)c1c(CC)nc2c(OCc3ccccc3OC)cccn12	nt	i	21µM	i	?	16µM
CN(CC(=O)N(C)CC(=O)Nc1c(Cl)cccc1Cl)Cc1ccc(Br)s1	i	i	i	i	i	?
Cc1ccc(F)c(S(=O)(=O)NC(=O)C2(C)CCN2C(=O)CC(c2ccccc2)c2ccccc2)c1 (stereo not drawn)	nt	i	?	i	i	20.6µM
COc1ccccc1NC(=O)CSc1oc(-c2ccc(F)cc2)nc1S(=O)(=O)c1ccc(Br)cc1	i	i	21µM	nt	i	13µM
COc1ccc(OC)c(Nc2cc(C)nc3ccc(C)cc23)c1	nt	i	4.6µM	-77	?	5.2µM
C/C(=N\NC(=O)c1ccn(C)n1)c1ccc(NC(=O)C2CCC2)cc1	i	i	?	i	i	i
CC(Oc1ccccc1)C(=O)NC1C(=O)N2C(C(=O)O)C(C)(C)S[C@@H]12 (stereo partly drawn)	i	nt	i	nt	nt	i
Cc1ccc(N(CC(=O)NCCc2ccccc2)S(=O)(=O)N(C)C)cc1	i	i	i	nt	i	?
N#C/C(=C(/O)c1ccc(Br)s1)c1nc2ccccc2[nH]1	nt	i	4.6µM	i	i	7.3µM
CCc1nn2c(=O)c(S(=O)(=O)Nc3ccc(OC)c(Cl)c3)c(C)nc2s1	i[12.3 µM]	i	i	nt	i	?
COc1ccc(NC(=O)/C(C#N)=C\c2ccc(N3CCOCC3)o2)cc1	i	i	?	i	i	21µM
CN1CCN(C(=O)CCCN2C(=O)/C(=C/c3cccc(Br)c3)SC2=S)CC1	i	i	i	-100	?	?
CCOC(=O)c1cc(-c2ccccc2)n(CC(=O)Nc2cccc(OC)c2)c1C	i	i	?	i	?	5.8µM
COCCCN1C(=O)c2[nH]nc(-c3cc(C)cc(C)c3O)c2C1c1ccc(O)c(OC)c1 (stereo not drawn)	i	i	21µM	i	i	?
COc1ccc(N2C(=O)CC(NNC(=O)c3ccc(Br)s3)C2=O)cc1 (stereo not drawn)	i	i	i	-64	i	i
CCCN=C(N)/C(C(=O)OCC)=C(\O)c1ccc(OC)cc1	i	i	i	i	i	i
Cn1cnc(S(=O)(=O)N2CCC(C(=O)NCc3ccc(Cl)cc3)CC2)c1	i	i	i	nt	i	?
CCCCC[C@H]1CN(C2CCCCC2)C(=O)[C@@H]1CC(=O)NCc1ccccc1	nt	16µM!	11µM	?	11µM	13µM!
CC(=O)Nc1ccc(S(=O)(=O)NCCOc2ccc(Cl)cc2C)cc1	i	i	23.1µM	i	i	13µM
SMILES	TDP1 inh	HepG2 tox	TDP1 cell CPT	IL-1B inflam inh	TGFb SMAD3 inh	DT40 TDP1 no CPT
Cc1ccc(Nc2nc(C(=O)N3CCC(C(=O)NCc4ccccc4)CC3)cs2)cc1	nt	i	i	?	i	?
CCN(CC)CCOc1ccc(/C(=C(/Cl)c2ccccc2)c2ccccc2)cc1	i	10µM!	23µM	?	?	23µM
CCOc1ccc(NC(=O)c2ccc3[nH]c(=O)c(=O)[nH]c3c2)cc1	i	i	i	i	i	i
CC(C)/C(=N\NC(=O)Nc1ccccc1)c1ccccc1	i	i	i	i	i	i
CC(C)c1ccc(N2C(=O)CC(Sc3ncn[nH]3)C2=O)cc1 (stereo not drawn)	?	i	4.6µM	i	?	4.6µM
CC(C)Cn1c(C(C)C)nc([N+](=O)[O-])c1Sc1ccc(Cl)cn1	i	i	?	i	i	?
CC(C)Oc1ccc(CNC(=O)C(C)n2ccc3cc(S(=O)(=O)N4CCCCCC4)ccc32)cc1 (stereo not drawn)	i	i	?	nt	i	21µM
CC(C)Oc1ccc(C(=O)/C=C2/C(=O)Nc3ccccc32)cc1	nt	i	?	-100	?	12µM

High-throughput results: PubChem BioAssay, National Center for Advancing Translational Sciences (NCATS)
